The list is not random: actives were taken first. Their share in the collection is about 6.5%.
Spn PMK inh = S. pneumoniae PMK inhibitors, primary screen, biochemical, mevalonate pathway, pilot trial included | phosphomevalonate kinase (Streptococcus pneumoniae D39) | purified PMK, PK/LDH-coupled NADH absorbance 340 nm | inhibition, % at 10 µM | actives 0.49% (n = 65,000);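 active means top-ranked compounds by inhibition in the single 10 µM screen, taking a fixed number of the strongest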;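 further: 0% = full reaction with DMSO carrier and 100% = background rate without enzyme reaction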
A340 absorber = compound light absorbance at 340 nm, profiling panel, artefact control, biochemical, MLSMR library, data from PS, PMK, MK assays. compound absorbance at 340 nm, fold over control. fold change at 10 µM. 65,000 tested, under 10 active. AID 708, 2007;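 active means at 10 µM dose, initial 340 nm absorbance at least 2 fold that of control wells; inactive means change under 2 fold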;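 further: initial absorbance extrapolated from kinetic A340 decline of NADH oxidation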
Spn MK inh = S. pneumoniae MK inhibitors, primary screen, biochemical, PK/LDH-coupled NADH absorbance | mevalonate kinase [Streptococcus pneumoniae D39] | purified MK, PK/LDH-coupled NADH absorbance 340 nm | inhibition, % at 10 µM | actives 0.48% (n = 65,000);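 active means ranked among the strongest by inhibition in the single 10 µM screen, a fixed top-ranked set picked for dose follow-up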
Spn DPM-DC inh = S. pneumoniae DPM-DC inhibitors, primary screen, biochemical, PK/LDH-coupled NADH fluorescence. diphosphomevalonate decarboxylase (Streptococcus pneumoniae D39). purified DPM-DC. calls only at 10 µM. actives 0.49% (n = 65,000). AID 556, 2006;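 active means the 320 compounds with the highest percent inhibition in the single-dose primary screen, excluding strongly autofluorescent ones, cut at about 32% in these data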;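 further: kinetic rate of NADH fluorescence loss reporting ADP formed by the decarboxylase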
NADH enzymes = inhibitors of PK/LDH coupling enzymes, profiling panel, artefact control, biochemical, MLSMR library | AID 774, 2007 | IC50, µM (series often up to 10 µM), inactives show top-dose inhibition | coupled PK/LDH NADH assays, four targets | actives 0.02% (n = 65,000);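 active means single-dose screening hits from any of four coupled enzyme assays that gave an IC50 when retested across doses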;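 further: the DPM-DC format reads NADH fluorescence rather than 340 nm absorbance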
Fluor 339 460 = intrinsic fluorescence of library compounds, ex339/em460 – biochemical, MLSMR library, data from DPM-DC assay, artefact control, profiling panel; compound autofluorescence, ex339/em460 nm, NADH buffer; hits give high values; 1 = no-compound wells, NADH background; fluorescence fold increase at 10 µM; actives 5.5% (n = 65,000);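 active means at 10 µM, mean starting fluorescence two-fold or more over control wells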;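 further: signal is the first read of a kinetic run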
Active calls of the source: *; i = inactive; nt = no result given; + = active, no number.

SMILES	Spn PMK inh	A340 absorber	Spn MK inh	Spn DPM-DC inh	NADH enzymes	Fluor 339 460
Cc1c(C(=O)NCC2CCCO2)oc2ccc(S(=O)(=O)N3CCCC3)cc12 (configuration not stated)	0	1.1	6	i	2%	1.1
CCOc1ccc2nc(NCCNC(=O)Nc3ccccc3)c(C#N)cc2c1	14	1	8	i	10%	1.7
CCOC(=O)c1[nH]c2ccc(F)cc2c1NC(=O)C(C)N1CCc2cc(OC)c(OC)cc2C1 (configuration not stated)	12	1	11	i	7%	1.4
Cc1ccc(NC(=O)CSc2nnc(Cn3cnc4ccccc43)o2)cc1	12	0.97	8	i	7%	1.2
Cc1cc(C)c2c(n1)nn1c(N3CCN(c4ccccn4)CC3)cc(C)nc21	10	1	9	i	12%	3*
CC(=O)Nc1nc(CC(C)C)cc(-c2ccco2)c1C#N	4	1.1	10	nt	7%	2.3*
Cc1ccc(OCCn2c(C)c(/C=N/n3cnnc3)c3ccccc32)cc1	0	1.1	9	+	15%	0.98
O=C(Nc1ccccc1C(F)(F)F)c1cc(S(=O)(=O)N2CCOCC2)ccc1F	0	0.99	0	i	3%	1.1
COc1ccc2oc(=O)c(-c3nnc(NCc4ccco4)s3)cc2c1	1	1	0	i	0%	1.9
CCc1ccc(OCc2nnc(SCC(=O)NCc3ccco3)o2)cc1	26*	1	0	i	9%	0.99
CCOC(=O)c1c(COc2ccccc2)oc2ccc(O)cc12	0	1	4	i	1%	1.1
O=C(c1cccc(F)c1)N1CCN(Cc2ccco2)CC1	3	1.1	44*	i	16%	1.1
CCN(CC)S(=O)(=O)c1cccc(C(=O)Nc2nc3cc4c(cc3s2)OCCO4)c1	3	1.1	0	nt	2%	2.1*
CCCCNC(=O)c1ccc2nc(-c3ccco3)c(-c3ccco3)nc2c1	7	1.1	17	+	20%	1.9
Cc1cccc(NS(=O)(=O)c2cccc3cccnc23)n1	1	1.1	10	i	4%	1.1
Fc1cc2nc(-c3ccncc3)[nH]c2cc1F	0	1.1	3	nt	2%	2.2*
Cc1cccc(C)c1OCCCCc1c(C)n[nH]c1C	0	1	12	i	4%	1.1
CC(C)c1nc2oc3c(NCC4CCCO4)ncnc3c2c2c1COC(C)(C)C2 (configuration not stated)	12	1	9	nt	11%	3.8*
Cc1cc(NC(=O)C2(c3ccccc3)CCCC2)no1	7	1	8	i	5%	1.1
O=c1[nH]c(-c2ccncc2)nc2ccccc12	18	1.1	21	+	24%	1.2
COc1cccc(-c2ccc(-c3noc(-c4ccccc4F)n3)c(OC)n2)c1	0	1.2	0	nt	0%	3.8*
Cc1cc(N2CCOCC2)nc2cc(O)ccc12	3	1.1	5	nt	4%	2.2*
O=C(CSc1nc2sc3c(c2c(=O)n1-c1ccccc1)CCCC3)NCc1ccco1	12	1.1	10	i	11%	1.7
COc1ccc2cc(C(=O)NCc3ccco3)c(=Nc3ccc(C(=O)O)cc3)oc2c1	7	1	6	i	3%	1.2
Cc1cc(C)n2cc(CSc3nnnn3-c3ccccc3C)nc2n1	17	1	4	i	7%	2.1*
SMILES	Spn PMK inh	A340 absorber	Spn MK inh	Spn DPM-DC inh	NADH enzymes	Fluor 339 460
Cc1cccn2c(=O)c3cc(C(=O)N4c5ccccc5CC4C)n(C)c3nc12 (configuration not stated)	13	1	4	i	7%	1.9
CCOC(=O)C1CCCN(C(=O)c2cnn3c(C(F)(F)F)cc(-c4ccccc4)nc23)C1 (configuration not stated)	0	1.1	6	i	2%	1.5
O=C(CSc1nnc(-c2csc3c2CCCC3)o1)Nc1ccccc1	0	1	13	i	7%	1.1
Cc1ccccc1CN1CCN(S(=O)(=O)c2ccc(F)cc2)CC1	1	1.1	30	+	28%	1.1
CCOc1ccc2[nH]c(=O)c(C(c3nnnn3CC3CCCO3)N3CCc4ccccc4C3)cc2c1 (configuration not stated)	28*	1	6	i	8%	1.9
CN(c1ccccc1C(=O)NCC1CCCO1)S(C)(=O)=O (configuration not stated)	7	1	6	i	5%	1.2
CC(C)Cc1nnc(NC(=O)CSc2nc(=O)cc(N)n2-c2ccccc2)s1	6	1	6	i	4%	1.1
O=C(NCc1cccs1)C1CCCN(S(=O)(=O)c2cccs2)C1 (configuration not stated)	7	1	0	i	2%	1.2
Cc1cccc(-n2c(=O)[nH]c3c(C(N)=O)nc(CC(C)C)nc32)c1	9	1	0	nt	5%	5.1*
Brc1ccc(-c2cnc(-c3cccs3)o2)cc1	7	1.1	2	nt	5%	5*
COc1ccc(CN2CCN(C(=O)c3cccs3)CC2)cc1Br	13	1.1	49*	i	21%	1.1
COc1ccc(CCN(Cc2cc3cc(C)ccc3[nH]c2=O)C(=O)N2CCCC2)cc1OC	6	1	5	i	4%	1.2
CC1Cc2nc(SCC(=O)Nc3ccc4c(c3)OCO4)n(CCc3ccccc3)c(=O)c2S1 (configuration not stated)	3	1.1	1	+	13%	0.92
COc1ccc(S(=O)(=O)N2CCN(CC(=O)Nc3cc(C(F)(F)F)ccc3Cl)CC2)cc1	9	1	3	i	7%	1.1
O=c1n(Cc2ccccc2)c2cc(Cl)cnc2n1Cc1ccccc1	0	1	6	i	4%	2.8*
COc1nc(-c2ccc(C)cc2)ccc1-c1noc(-c2ccco2)n1	10	1.1	0	i	9%	2.4*
Cc1ccc(NC(=O)N(CCCN2CCOCC2)Cc2cc3cc4c(cc3[nH]c2=O)OCO4)cc1	15	1.1	15	+	21%	2.9*
CC(C)c1nc2oc3c(NCC4CCCO4)ncnc3c2c2c1CCC2 (configuration not stated)	12	1.1	4	i	10%	2.4*
COC(=O)c1cn(C(=O)c2cccs2)c2ccccc12	6	1	7	i	4%	1.1
COc1ccc(NC(=O)Nc2ccccc2C(=O)N2CCCC2)cc1	2	1.1	7	i	5%	1.1
COc1ccccc1N1CCN(C(=O)CN(c2ccccc2OC)S(=O)(=O)c2ccccc2)CC1	8	1	7	i	13%	1
Cc1cccn2cc(-c3ccc(S(=O)(=O)N4CCOCC4)cc3)nc12	0	1.1	4	nt	2%	2.2*
CC(=O)c1cccc(S(=O)(=O)N(Cc2cc3cc4c(cc3[nH]c2=O)OCCO4)CC2CCCO2)c1 (configuration not stated)	12	1.1	3	i	8%	1.4

Assay outcomes as filed in PubChem.
